PubChem BioAssay (NCI)
“And” between values parts separate entries of the source, which are not always exact repeats. Identical values can stand only once. The panel holds about 83,000 compounds, 20% with a hit somewhere; the sample as a whole holds those more often.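 Compound tested at a single concentration for 48 hours in 96-well plates; a percent growth value below 10 was scored as active.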 The source made the active and inactive calls.

Assays:
Assay in all cases: NCI-60 one-dose screen, 48 h (100 = growth as untreated, 0 = no growth, -100 = all killed)
[1] = system: SK-MEL-2 melanoma
[2] = system: EKVX NSCLC
[3] = system: SN12C renal
[4] = system: UO-31 renal
[5] = system: TK-10 renal
Procedure: (§1) Growth inhibition of the TK-10 human tumor cell line is measured as a screen for anti-cancer activity. Cells are grown in 96 well plates and exposed to the test compound for 48 hours. Compounds are tested at a single concentration, which is 10^-5 M for most compounds. The reported endpoint is percent growth (GI% or GIPRCNT), where numbers from 0 - 100% represent growth inhibition, and numbers from -100% - 0 represent cell death. For example, a value of 40 represents 60% growth inhibition. A value of 0 means no net growth occurred over the course of the experiment. A value of -40 indicates 40% of cells at the beginning of the experiment died by the end of the experiment. A value of -100 means all cells are dead at the end of the experiment.
(§2) NCI-60 Human Tumor Cell Lines Screen was performed using the standard one-dose NCI protocol, which is described in more detail at https://dtp.cancer.gov/discovery_development/nci-60/default.htm.
(§3) Compounds with GIPRCNT values below 10 were considered active. Activity score was based on GIPRCNT using the following formula: […]
(§4) Score is 0 for GIPRCNT values of 100 or above, 50 for GIPRCNT values of 0, and 100 for GIPRCNT values of -100.

[6] = system: ACHN renal
[7] = system: CAKI-1 renal
[8] = system: A498 renal
[9] = system: CCRF-CEM leukemia
[10] = system: MOLT-4 leukemia
[11] = system: SR leukemia
[12] = system: RPMI-8226 leukemia
[13] = system: OVCAR-8 ovarian; conditions: 10 µM
Procedure: as §1, with “OVCAR-8” for “TK-10”
as §2, §3, §4

[14] = system: OVCAR-5 ovarian
[15] = system: OVCAR-4 ovarian
[16] = system: SK-OV-3 ovarian
[17] = system: IGROV1 ovarian
[18] = system: OVCAR-3 ovarian
[19] = system: HS 578T breast
[20] = system: NCI/ADR-RES ovarian

Measured: growth

CC/C(=C(\c1ccccc1)c1ccc(OCCN(C)C)cc1)c1ccccc1
inactive: [1]; 10 µM 68.5% | [2]; 10 µM 60% | [2]; 12.5 µM 36.5% | [3]; 10 µM 47.7% | [3]; 12.5 µM 37.1% | [4]; 10 µM 40.3% | [5]; 10 µM 51.9% | [5]; 12.5 µM 56.2% | [6]; 10 µM 60.6% | [6]; 12.5 µM 25.9% | [7]; 10 µM 29.1% | [8]; 10 µM 64.1% | [9]; 10 µM 34.6% | [10]; 10 µM 33.3% | [13] 60.5% | [15]; 10 µM 46.3% | [16]; 10 µM 76.8% | [16]; 12.5 µM 32.6% | [17]; 10 µM 41.2% | [18]; 10 µM 52.9% | [19]; 10 µM 60.5% | [20]; 10 µM 43.2%
active: [1]; 12.5 µM -50% | [4]; 12.5 µM -62.4% | [7]; 12.5 µM 9.74% | [8]; 12.5 µM -6.6% | [9]; 12.5 µM -14.1% | [10]; 12.5 µM -10.8% | [11]; 10 µM -18.9% | [11]; 12.5 µM -27.2% | [12]; 10 µM -28.3% | [12]; 12.5 µM -38.1% | [14]; 12.5 µM -83.1% | [15]; 12.5 µM 2.45% | [17]; 12.5 µM -20.4% | [18]; 12.5 µM -6.16% | [19]; 12.5 µM -70.9% | [20]; 12.5 µM -41.2%

CC[C@@]1(O)C(=O)OCc2c1cc1n(c2=O)Cc2cc3c(CN(C)C)c(O)ccc3nc2-1
9.24% (active) and 18.9% (inactive): [2]; 10 µM
inactive: [3]; 10 µM 13.6% and 14.3% | [15]; 10 µM 14% | [16]; 10 µM 10.6% and 20.4% | [17]; 10 µM 15.3% | [19]; 10 µM 28.5%
active: [1]; 10 µM -36.9% and -18.1% | [4]; 10 µM -45.7% and -74.6% | [5]; 10 µM 2.54% and -4.42% | [6]; 10 µM -40% and -40.5% | [7]; 10 µM -35% and -16.2% | [8]; 10 µM -50.8% and -69.4% | [9]; 10 µM -28.7% | [10]; 10 µM -3.69% and -19.2% | [11]; 10 µM -5.49% | [12]; 10 µM -28.3% | [13] 3.57% | [18]; 10 µM -21.7% and -9.74%
8.58% (active) and 13.8% (inactive): [14]; 10 µM
13.9% (inactive) and 5.76% (active): [20]; 10 µM

CN(Cc1cnc2nc(N)nc(N)c2n1)c1ccc(C(=O)N[C@@H](CCC(=O)O)C(=O)O)cc1
active: [8]; 2.5 µM -11.8% | [20]; 10 µM 7.09%
inactive: [1]; 2.5 µM 93.1% | [1]; 10 µM 83.2% | [2]; 2.5 µM 41.5% | [2]; 10 µM 47% | [3]; 2.5 µM 33.3% | [3]; 10 µM 26.9% | [4]; 2.5 µM 37.8% | [4]; 10 µM 32.3% | [5]; 2.5 µM 66.9% | [5]; 10 µM 67.7% | [6]; 2.5 µM 24.9% | [6]; 10 µM 29.4% | [7]; 2.5 µM 19.2% | [7]; 10 µM 15.5% | [9]; 2.5 µM 12.9% | [9]; 10 µM 18.8% | [10]; 2.5 µM 14.7% | [10]; 10 µM 10.9% | [11]; 2.5 µM 32% | [11]; 10 µM 26.8% | [12]; 2.5 µM 33.9% | [12]; 10 µM 41.7% | [14]; 2.5 µM 41.1% | [14]; 10 µM 27.2% | [15]; 2.5 µM 93.4% | [15]; 10 µM 105% | [16]; 2.5 µM 75% | [16]; 10 µM 56.2% | [17]; 2.5 µM 38.7% | [17]; 10 µM 21% | [18]; 2.5 µM 54.2% | [18]; 10 µM 47.8% | [19]; 2.5 µM 27.4% | [20]; 2.5 µM 29%

COc1ccc2sc3cccc(NCCN(C)C)c3c(=O)c2c1
53.1% (inactive) and 9.58% (active): [14]; 10 µM
64.7% (inactive) and -8.94% (active): [15]; 10 µM
17.4% (inactive) and -2.55% (active): [4]; 10 µM
77.8% (inactive) and 5.39% (active): [8]; 10 µM
41.2% (inactive) and -2.42% (active): [17]; 10 µM
23.8% (inactive) and -29.8% (active): [7]; 10 µM
57.2% (inactive) and 3.91% (active): [16]; 10 µM
45.1% (inactive) and 9.54% (active): [3]; 10 µM
active: [10]; 10 µM 8.84% and -15.2% | [11]; 10 µM -31.7%
70.2% (inactive) and -6.71% (active): [12]; 10 µM
40.9% (inactive) and 7.16% (active): [13]
21.3% (inactive) and -28.3% (active): [6]; 10 µM
81.2% (inactive) and 8.98% (active): [19]; 10 µM
inactive: [1]; 10 µM 77.3% and 70.7% | [2]; 10 µM 26.2% | [5]; 10 µM 36.1% and 32.2% | [9]; 10 µM 21.3% | [18]; 10 µM 61.6% and 22.1% | [20]; 10 µM 48.5% and 14.7%
